Laboratory results taken from PubChem BioAssay (NCATS).
Inconclusive results are not listed. The source made the active and inactive calls. Calls follow the shape of the dose curve; as a rule, active = well fitted curve in the direction sought with a large enough effect; inconclusive = small, poorly fitted or top-dose-only effect, or another doubt; inactive = no such curve, though single readings can be large; an effect the other way counts as inactive or inconclusive.

Assays:
[1] = qHTS of pediatric cancer cell lines to identify multiple opportunities for drug repurposing: Primary screen for LAN-5 cells (AID 1347100); also: potency is read from the fitted curve at half-maximal effect
Outline: (§1)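 Viability after 48 h compound treatment at 37C, 500-1,000 cells/well, read as ATP luminescence with CellTiter-Glo. Primary screens used 11-point (MIPE, 0.78 nM-46 µM) or 8-point (NPC, 0.59 nM-46 µM) final concentrations; follow-up screens used 11-point dilutions.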

[2] = qHTS of pediatric cancer cell lines to identify multiple opportunities for drug repurposing: Primary screen for BT-12 cells (AID 1347101); also: nearly all actives have a fitted effect of over 25% in size; also: potency is read from the fitted curve at half-maximal effect
Outline: (§2)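 Cells (500-1,000/well) rested 5 h, then received compounds for 48 h; metabolically active cells were measured by CellTiter-Glo luminescence. Final concentrations spanned up to 46 µM (MIPE, 11-point) or 0.59 nM-46 µM (NPC, 8-point) in primary screens, 11-point in follow-ups.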

[3] = qHTS of pediatric cancer cell lines to identify multiple opportunities for drug repurposing: Primary screen for Rh18 cells (AID 1347102); also: nearly all actives have a fitted effect of over 65% in size; also: potency is read from the fitted curve at half-maximal effect
Outline: as §1

[4] = qHTS of pediatric cancer cell lines to identify multiple opportunities for drug repurposing: Primary screen for OHS-50 cells (AID 1347103); also: nearly all actives have a fitted effect of over 40% in size; also: potency is read from the fitted curve at half-maximal effect
Outline: as §2

[5] = qHTS of pediatric cancer cell lines to identify multiple opportunities for drug repurposing: Primary screen for RD cells (AID 1347104); also: nearly all actives have a fitted effect of over 55% in size; also: potency is read from the fitted curve at half-maximal effect
Outline: (§3)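 Cells plated at 500-1,000/well in growth medium, compounds added after 5 h. MIPE tested at 11 points (from 0.78 nM), NPC at 8 points (from 0.59 nM). CellTiter-Glo luminescence after 48 h; concentration-response curves from primary screen.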

[6] = qHTS of pediatric cancer cell lines to identify multiple opportunities for drug repurposing: Primary screen for MG 63 (6-TG R) cells (AID 1347105); also: nearly all actives have a fitted effect of over 50% in size; also: potency is read from the fitted curve at half-maximal effect
Outline: as §3

[7] = qHTS of pediatric cancer cell lines to identify multiple opportunities for drug repurposing: Primary screen for control Hh wild type fibroblast cells (AID 1347106);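 also: series mostly up to about 46 µM; a drop in luminescence marks cytotoxicity and a rise apparent proliferation; nearly all actives have a fitted effect of over 55% in size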
Outline: as §1

[8] = qHTS of pediatric cancer cell lines to identify multiple opportunities for drug repurposing: Primary screen for Rh30 cells (AID 1347107); also: nearly all actives have a fitted effect of over 75% in size; also: potency is read from the fitted curve at half-maximal effect
Outline: as §1

[9] = qHTS of pediatric cancer cell lines to identify multiple opportunities for drug repurposing: Primary screen for Rh41 cells (AID 1347108); also: nearly all actives have a fitted effect of over 70% in size; also: potency is read from the fitted curve at half-maximal effect
Outline: as §3

[10] = qHTS of pediatric cancer cell lines to identify multiple opportunities for drug repurposing: Confirmatory screen for NB1643 cells (AID 1347109); also: nearly all actives have a fitted effect of over 45% in size
Outline: as §1

[11] = qHTS of pediatric cancer cell lines to identify multiple opportunities for drug repurposing: Confirmatory screen for A673 cells (AID 1347110);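 also: potency is read from the fitted curve at half-maximal effect; cells exposed to compound for 48 h before the viability read; nearly all actives have a fitted effect of over 65% in size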
Outline: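 A673 cells at 500-1,000 cells/well were dosed 5 h after plating, in dilution series up to 46 uM final; primary runs used 8 or 11 points and confirmatory runs used 11 points. Viability was read by CellTiter-Glo luminescence after 48 h, against DMSO and 2.3 uM bortezomib controls.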

[12] = qHTS of pediatric cancer cell lines to identify multiple opportunities for drug repurposing: Confirmatory screen for BT-12 cells (AID 1347112); also: nearly all actives have a fitted effect of over 55% in size
Outline: as §1

[13] = qHTS of pediatric cancer cell lines to identify multiple opportunities for drug repurposing: Confirmatory screen for DAOY cells (AID 1347114); also: nearly all actives have a fitted effect of over 65% in size
Outline: (§4)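 Viability measured as metabolically active cells via CellTiter-Glo luminescence following 48 hours of compound exposure, 11-point dilutions in confirmatory testing. 500-1,000 cells/well plated 5 hours before dosing; controls were DMSO and 2.3 µM bortezomib.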

[14] = qHTS of pediatric cancer cell lines to identify multiple opportunities for drug repurposing: Confirmatory screen for NB-EBc1 cells (AID 1347115);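 also: cells exposed to compound for 48 h before the viability read; nearly all actives have a fitted effect of over 45% in size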
Outline: as §1

[15] = qHTS of pediatric cancer cell lines to identify multiple opportunities for drug repurposing: Confirmatory screen for SJ-GBM2 cells (AID 1347116); also: nearly all actives have a fitted effect of over 60% in size
Outline: as §4

[16] = qHTS of pediatric cancer cell lines to identify multiple opportunities for drug repurposing: Confirmatory screen for U-2 OS cells (AID 1347122); also: nearly all actives have a fitted effect of over 65% in size
Outline: as §1

[17] = qHTS of pediatric cancer cell lines to identify multiple opportunities for drug repurposing: Confirmatory screen for Rh41 cells (AID 1347123);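 also: 48 h compound exposure; nearly all actives have a fitted effect of over 60% in size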
Outline: as §1

[18] = qHTS of pediatric cancer cell lines to identify multiple opportunities for drug repurposing: Confirmatory screen for BT-37 cells (AID 1347117); also: nearly all actives have a fitted effect of over 55% in size
Outline: as §1

[19] = qHTS of pediatric cancer cell lines to identify multiple opportunities for drug repurposing: Confirmatory screen for TC32 cells (AID 1347118)
Outline: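 qHTS, TC32, 48 h drug treatment, CellTiter-Glo luminescence as a proxy for metabolically active cells; primary top concentration 46 µM (MIPE 11-pt, NPC 8-pt); confirmatory 11-pt.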

Measured: Potency

CC(C)c1ccc2oc3nc(N)c(C(=O)O)cc3c(=O)c2c1
inactive: [1] | [2] | [3] | [4] | [5] | [6] | [7] | [8] | [9]

CCCCCCCCCCCCCCCCCCCCCCO
inactive: [1] | [2] | [3] | [4] | [5] | [6] | [7] | [8] | [9]

NS(=O)(=O)c1cc(C(=O)O)c(NCc2ccco2)cc1Cl
inactive: [1] | [2] | [3] | [4] | [5] | [6] | [7] | [8] | [9]

COc1cc2nc(N3CCN(C(=O)C4CCCO4)CC3)nc(N)c2cc1OC (stereo not given)
inactive: [1] | [2] | [3] | [4] | [5] | [6] | [7] | [8] | [9]

CC(C)[C@H](N)C(=O)OCCOCn1cnc2c(=O)[nH]c(N)nc21
inactive: [1] | [2] | [3] | [4] | [5] | [6] | [7] | [8] | [9]

CC(=O)N1CCN(c2ccc(OC[C@H]3CO[C@](Cn4ccnc4)(c4ccc(Cl)cc4Cl)O3)cc2)CC1
active: [1] 18.7 µM | [2] 24.3 µM

COc1cc(OC)c(C(=O)CCCN2CCCC2)c(OC)c1
inactive: [1] | [2] | [3] | [4] | [5] | [6] | [7] | [8] | [9]

O=C(O)c1cccc(-c2noc(-c3ccccc3F)n2)c1
inactive: [1] | [2] | [3] | [4] | [5] | [6] | [7] | [8]

O=C(c1ccccc1)c1ccc2n1CCC2C(=O)O (stereo not given)
inactive: [1] | [2] | [3] | [4] | [5] | [6] | [7] | [8] | [9]

Nc1ccn([C@@H]2O[C@H](CO)[C@@H](O)C2O)c(=O)n1 (stereo not given in full)
active: [11] 16.5 µM
not listed: [18] | [19]
inactive: all other assays above

Cc1nc2n(c(=O)c1CCN1CCC(c3noc4cc(F)ccc34)CC1)CCCC2
inactive: [1] | [2] | [3] | [4] | [5] | [6] | [7] | [8] | [9]

CNC[C@H](O)c1ccc(O)c(O)c1
inactive: [1] | [2] | [3] | [4] | [5] | [6] | [7] | [8] | [9]

N=C(N=C(N)N)N1CCOCC1
inactive: [1] | [2] | [3] | [4] | [5] | [6] | [7] | [8] | [9]

CCOC(=O)C(C)Oc1cccc2c(=O)n(CC(=O)Nc3ccc4c(c3)OCCO4)ccc12 (stereo not given)
inactive: [1] | [2] | [3] | [4] | [5] | [6] | [7] | [8] | [9]

O=C(NC(Cc1cc(=O)[nH]c2ccccc12)C(=O)O)c1ccc(Cl)cc1 (stereo not given)
inactive: [1] | [2] | [3] | [4] | [5] | [6] | [7] | [8] | [9]

Nc1cccc2c1CN(C1CCC(=O)NC1=O)C2=O (stereo not given)
inactive: [1] | [2] | [3] | [4] | [5] | [6] | [7] | [8] | [9]

CC(S)C(=O)NCC(=O)O (stereo not given)
not listed: [11] | [13] | [15] | [16] | [17]
inactive: all other assays above

NC(=O)Cc1cccc(C(=O)c2ccccc2)c1N
inactive: [1] | [2] | [3] | [4] | [5] | [6] | [7] | [8] | [9]

N[C@@H](Cc1cc(I)c(Oc2cc(I)c(O)c(I)c2)c(I)c1)C(=O)O
inactive: [1] | [2] | [3] | [4] | [5] | [6] | [7] | [8] | [9]

O=Nc1c(-c2c(O)[nH]c3cc(Br)ccc23)[nH]c2ccccc12
inactive: [7]
active: [1] 18.7 µM | [2] 24.3 µM | [3] 18.7 µM | [4] 19.3 µM | [5] 16.6 µM | [6] 18.7 µM | [8] 18.7 µM | [9] 14.8 µM
